From PubChem BioAssay AID493083 (Broad Institute, 2011)
Hit rate of the full screen: of about 2,400 compounds, about 95 (4%) were called active. About 3% were inconclusive and are not listed.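 The calls were made as follows: active = compounds lowering signal whose fitted AC50 is at most ten times the top tested dose; inconclusive = flat fit with moderate inhibition, or poor curve fit; inactive = the rest.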 The list is a sample of the results. Potency and affinity values are given separately.

Test: decrease of heat-induced HSF-1 GFP reporter, dose response, NIH3T3 R4 cells, GFP/RFP, cherry-pick, set 3 (AID 493083)
Details: NIH3T3 R4 HSF-1 GFP reporter, heat shock, 48 h; series mostly up to 19.5 µM

outcome, inactive:
COc1ccc(N2CCN(c3ccc(NC(=O)NN)cc3)CC2)cc1, Cc1cc(NC(=O)c2ccc3nc(C)sc3c2)no1, COc1ccccc1N1CCN(C(=S)Nc2ccc(F)cc2)CC1, O=c1[nH]cc(S(=O)(=O)c2ccccc2)[nH]1, CC1CCN(CC(=O)NC2CCCCC2)CC1, CCS(=O)(=O)N1CCN(C(=O)c2ccccc2)CC1, Cc1ccc2c(c1)c(C)c(C)n2CC(O)Cn1nnc2ccccc21 (stereo not drawn), O=S1(=O)N[C@H](c2ccccc2)C[C@H](c2ccc(C(F)(F)F)cc2)O1, CC(C)[C@H](NC(=O)Cc1ccccc1)C(=O)OCc1cc(=O)n2c(n1)sc1ccccc12, Cc1ccc(CN2CCN(Cc3cccc(OCCO)c3)CC2CCO)o1 (stereo not drawn), Cc1ccc(-c2nn(-c3ccccc3)cc2CN(C)C(=O)CCC(=O)O)cc1C, Fc1ccc(-n2cc(CNCCc3ccccn3)c(-c3ccccc3Cl)n2)cc1, CN=c1scc(-c2cccs2)n1/N=C/c1ccccc1O, CN=c1scc(-c2ccccc2F)n1/N=C/c1ccc[nH]1, CN(C)S(=O)(=O)c1ccc(-c2csnn2)s1, CCn1c(C(C#N)/C(=N\S(=O)(=O)c2cccs2)c2ccccc2)nc2ccccc21 (stereo not drawn), Cc1ccc(S(=O)(=O)N2CCC(C(=O)N[C@@H](Cc3ccccc3)C(=O)O)CC2)cc1, CCN1C(=O)c2ccccc2S(=O)c2ccc(C(=O)NCc3ccc(OC)cc3)cc21 (stereo not drawn), Cc1ccc(C(=O)Nc2cc3ccccc3oc2=O)cc1, Cc1nc2ccc(NC(=O)N3CCSCC3)cc2s1, COc1ccc(CNC(=O)CCCNC(=O)c2ccc(Cl)cc2)cc1OC, COC(=O)c1cc(S(=O)(=O)NCc2ccc(F)cc2)cn1C, C=CCOc1ccccc1CN(C(=O)CCl)c1ccc2c(c1)OCO2
